Measured values as given in PubChem BioAssay AID528 (NMMLSC, 2006).
Hit rate of the full screen: of about 24,000 compounds, fewer than 10 were called active. Not shown: some 9% with an inconclusive outcome.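 Rule for the calls: active = fluorescent ligand binding to cells raised by more than 40% of the manganese-induced maximum; inconclusive = compound's own fluorescence above 85% of the ligand control signal; inactive = the rest.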 Not all results are given here.

These molecules were tested against Integrin alpha-4 (Homo sapiens) (UniProt P13612) (assay: enhancers of LDV-FITC binding to VLA-4 integrin, primary screen, Jurkat cells, flow cytometry (AID 528;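 note: 0% = ligand binding without compound and 100% = manganese-stimulated maximal binding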)). Conditions: hits give high values, screened at 10 µM (by protocol).
Integrin alpha-4 (Homo sapiens), sequence (P13612 whole entry, looked up): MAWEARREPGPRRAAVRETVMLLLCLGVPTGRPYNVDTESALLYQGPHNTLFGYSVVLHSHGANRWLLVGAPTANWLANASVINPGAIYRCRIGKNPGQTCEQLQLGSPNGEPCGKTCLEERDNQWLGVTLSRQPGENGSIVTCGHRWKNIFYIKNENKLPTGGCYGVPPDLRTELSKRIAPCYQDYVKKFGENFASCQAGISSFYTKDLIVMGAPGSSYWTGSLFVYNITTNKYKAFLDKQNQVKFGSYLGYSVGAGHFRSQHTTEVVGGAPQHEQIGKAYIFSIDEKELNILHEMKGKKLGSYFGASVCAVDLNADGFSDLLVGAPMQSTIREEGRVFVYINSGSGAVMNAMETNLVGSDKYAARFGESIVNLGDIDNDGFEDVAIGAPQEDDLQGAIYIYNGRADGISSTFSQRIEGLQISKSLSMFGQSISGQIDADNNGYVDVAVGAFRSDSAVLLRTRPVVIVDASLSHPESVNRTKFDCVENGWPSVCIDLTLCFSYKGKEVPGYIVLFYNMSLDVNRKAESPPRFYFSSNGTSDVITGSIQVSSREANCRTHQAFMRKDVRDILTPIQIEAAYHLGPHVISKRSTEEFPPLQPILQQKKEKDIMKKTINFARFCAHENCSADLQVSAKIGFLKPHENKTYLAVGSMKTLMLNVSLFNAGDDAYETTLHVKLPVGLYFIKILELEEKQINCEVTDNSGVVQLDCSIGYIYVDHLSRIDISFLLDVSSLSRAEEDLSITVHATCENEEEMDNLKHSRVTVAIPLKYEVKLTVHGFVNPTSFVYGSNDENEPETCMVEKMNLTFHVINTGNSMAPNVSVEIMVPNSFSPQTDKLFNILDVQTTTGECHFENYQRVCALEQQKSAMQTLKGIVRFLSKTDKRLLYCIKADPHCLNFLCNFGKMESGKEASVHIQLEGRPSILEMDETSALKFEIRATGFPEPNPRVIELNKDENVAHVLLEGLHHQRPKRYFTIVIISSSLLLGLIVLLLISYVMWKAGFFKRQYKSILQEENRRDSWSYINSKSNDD

SMILES	activation
Cc1ccccc1S(=O)(=O)Cc1ccc(C(=O)NCCN2CCCCC2C)o1 (stereo not drawn)	-1% (inactive)
Nc1c(C(=O)NCc2ccccc2)nnn1Cc1cccc(Cl)c1	-4% (inactive)
CCCCCOC(=O)C1=C(C)Nc2nnnn2C1c1ccc(OC)c(OC)c1OC (stereo not drawn)	-4% (inactive)
CCC(=O)N1c2ccc(S(=O)(=O)CCC(=O)N3CCN(c4ccccc4)CC3)cc2CC1C (stereo not drawn)	-5% (inactive)
COc1ccc(OC)c(CNC(=O)CCc2nc(-c3cccs3)no2)c1	2% (inactive)
Cc1ccccc1NC(=O)c1ccccc1	-14.5% (inactive)
CCOC(=O)N1CCC(NC(=O)CCc2cn(C)c3ccccc23)CC1	8% (inactive)
COc1cc2[nH]c(=S)n(Cc3ccc(C)o3)c(=O)c2cc1OC	0% (inactive)
CCOC(=O)CNC(=O)CN1C(=O)CCSc2ccccc21	6% (inactive)
CCOC(=O)c1ccc(CS(=O)c2ccc(Cl)cc2)o1 (stereo not drawn)	4% (inactive)
COC(=O)C1=C(C)OC(N)=C(C#N)C1c1cc(OC)ccc1OC (stereo not drawn)	-3% (inactive)
Cc1ccc(NC(=O)C2CC(c3ccc(F)cc3)=NO2)cc1 (stereo not drawn)	3% (inactive)
CCc1c(C)c2c(C)[nH]nc2oc1=O	-1% (inactive)
CC12COC3(C(=O)Nc4ccc(Cl)cn4)CC1CCC32C (stereo not drawn)	5% (inactive)
Cc1ccc(S(=O)(=O)NCC(=O)N(CC(=O)NC2CCCCC2)Cc2ccco2)cc1	2% (inactive)
O=C1Nc2c(Br)cc(Br)cc2C1(O)N1CCOCC1 (stereo not drawn)	9% (inactive)
CCOC(=O)N1CCN(C(=O)C2CC(c3ccc(F)cc3)=NO2)CC1 (stereo not drawn)	6% (inactive)
Clc1ccc(Cc2nn3c(-c4ccncc4)nnc3s2)cc1	2% (inactive)
CCOCCc1c(O)nc(SCC(=O)NCc2ccco2)[nH]c1=O	-1% (inactive)
COc1cccc(C(=O)Nc2c3c(nn2-c2cccc(C)c2C)CS(=O)(=O)C3)c1OC	-3% (inactive)
COc1ccc2oc(=O)c(C(=O)N3CCN(c4ccccc4F)CC3)cc2c1	3.5% (inactive)

SMILES	activation
CCOc1ccccc1NC(=O)C1CCN(S(=O)(=O)c2c(C)nn(C)c2C)CC1	2% (inactive)
COc1ccc(CCNC(=O)CCCCn2c(=O)[nH]c3ccccc3c2=O)cc1OC	4% (inactive)
C#CC(C)(C)NC(=O)CSc1nc2c(c(=O)n(C)c(=O)n2C)n1CCCC	8% (inactive)
CCCS(=O)(=O)N1CCCC(C(=O)N2CCN(c3ccccc3)CC2)C1 (stereo not drawn)	0% (inactive)
CCOC(=O)C1CCCN(C(=O)C2CCN(c3nnc(-n4cccc4)s3)CC2)C1 (stereo not drawn)	-1% (inactive)
CCOC(=O)N1CCC(Nc2c(NCCCN3CCN(c4ccc(OC)cc4)CC3)c(=O)c2=O)CC1	-4% (inactive)
COC(=O)c1ccc(NC(=O)CSc2nnc(Cc3cccn3C)n2-c2ccc(F)cc2)cc1	-4% (inactive)
Cc1noc(C)c1S(=O)(=O)N(CC(=O)Nc1ccc2c(c1)OCCO2)c1ccc(C(C)C)cc1	-8% (inactive)
Cn1c(C(=O)N2CCC(C(N)=O)CC2)cc2c(=O)n(C)c3ccccc3c21	-1% (inactive)
O=C(Nc1ccccc1C(=O)N1CCOCC1)C1CCC(=O)N1C1CCCC1 (stereo not drawn)	8% (inactive)
CN1CCN(S(=O)(=O)c2ccc3[nH]cc(C(=O)O)c(=O)c3c2)CC1	2% (inactive)
Cc1ccnc(N2C(=O)c3ccccc3C2Nc2ccc3c(c2)OCCO3)c1 (stereo not drawn)	-5% (inactive)
COCCCNC(=O)c1ccc(CNS(=O)(=O)c2ccc(NC(C)=O)cc2)cc1	-3.5% (inactive)
Cc1nc(N2CCN(c3ncccn3)CC2)c2oc3ccccc3c2n1	-3.5% (inactive)
CC(C)OCCCNC(=O)C1CC(=O)N(C2CCCCCCC2)C1 (stereo not drawn)	-1% (inactive)
Cc1ccc(S(=O)(=O)N2CCCC2CO)cc1 (stereo not drawn)	5% (inactive)
COc1ccc(C(=O)NC(=O)CSc2nnc(-c3ccco3)n2-c2ccccc2)cc1	1.3% (inactive)
Cc1ccccc1CN1CCN(C(=O)c2cccc(F)c2)CC1	4% (inactive)
CC1CCN(Cc2nc3c(c(=O)n(C)c(=O)n3C)n2Cc2cccc3ccccc23)CC1	2% (inactive)
CCOc1nc(OCC)nc(-n2cc(-c3ccccc3)nn2)n1	2% (inactive)
FC(F)Oc1ccccc1C1CC(c2ccc(Br)s2)Nc2ncnn21 (stereo not drawn)	3% (inactive)

SMILES	activation
Cc1cc(Nc2cccc(F)c2)n2ncnc2n1	-0.5% (inactive)
O=C(c1ccco1)N1CCN(C(=O)c2ccc(COc3ccc(F)cc3)o2)CC1	0% (inactive)
Cn1c(CNC(=O)C(C)(C)C)nc2ccccc21	-3% (inactive)
Cc1cc(NS(=O)(=O)c2ccccc2)no1	5.5% (inactive)
CCOC(=O)c1cn(CC(=O)Nc2ccc(C(C)C)cc2)nn1	-2% (inactive)
Cc1cccc(C)c1NC(=O)N1CC=C(n2c(=O)[nH]c3ccccc32)CC1	0% (inactive)
Cc1ccc(S(=O)(=O)n2nc(OC(=O)C(C)(C)C)cc2N)cc1	4% (inactive)
CCOC(=O)c1c(C)c(C(=O)NCCc2ccc(S(N)(=O)=O)cc2)c(C)n1CC	16% (inactive)
O=C(O)C1C2C=CC(C2)C1C(=O)N1CCN(CCO)CC1 (stereo not drawn)	-2% (inactive)
Cc1cnc(C(=O)OCC(=O)Nc2ccc(Cl)cc2Cl)cn1	3% (inactive)
CCOC(=O)Cn1c(CN(Cc2ccccc2)Cc2ccccc2)nc2c1c(=O)[nH]c(=O)n2C	-5% (inactive)
O=S(=O)(O)CCN1CCOCC1	-6% (inactive)
O=C(NC1CCCCC1)C1CCCN(S(=O)(=O)c2cccs2)C1 (stereo not drawn)	-10.5% (inactive)
COc1ccc(C(=O)NCc2cn3ccccc3n2)cc1	-2% (inactive)
Cc1ccccc1NC(=O)Cc1nnc(SCC(=O)N2CCN(c3ccccc3)CC2)n1C	0.5% (inactive)
CC(C)CCNC(=O)CCNS(=O)(=O)c1ccc(Cl)cc1	-2.7% (inactive)
COc1ccccc1-c1c(C)nn2c(C)c(C(C)=O)cnc12	-2% (inactive)
COc1cccc(OCC(O)CN2CCN(CCO)CC2)c1 (stereo not drawn)	3.3% (inactive)
CCCC(=O)Nc1cccc(-c2cn3ccsc3n2)c1	3% (inactive)
Cc1noc(C)c1S(=O)(=O)NCCc1ccc(S(N)(=O)=O)cc1	3% (inactive)
CC(=O)N(CC1CCCO1)C1(C(=O)NC2CCCC2)CCCCC1 (stereo not drawn)	0% (inactive)
